Data reported in PubChem BioAssay.
Activity calls are given as the source filed them. Unless noted, no rule for the calls is given here.

Columns and labels:
[1] = system: Wnt5a (protein binding on small-molecule microarray); assay: Wnt5a binders on small-molecule microarray, primary screen, biophysical, 635/667 nm fluorescence (AID 1142); details: 635 nm fluorescence, higher = more signal;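 also: fluorescence read at 667 nm with signal to noise per printed feature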
[2] = cell viability in Huh7 cells, primary screen, cytotoxicity control for HCV replication inhibitor project, CellTiter-Glo luminescence, basal, 48 h (AID 1143); details: Huh7 HCV replicon, higher = more signal, called active from +8 up or from −8 down;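 also: Huh7 hepatoma cells carrying a hepatitis C replication reporter with no stimulus; test concentration not given here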
[3] = P. aeruginosa biofilm formation inhibitors, primary screen, PAO1 strain, BacTiter-Glo luminescence, LB-PBS (AID 1144); details: 12 h, higher = more signal
[4] = CREB reporter modulators without forskolin, primary screen, cell-based, PC12, CRE-LacZ reporter, unstimulated (AID 1145); details: no forskolin, luminescence, 4.5 h, higher = more signal, called active from +8 up or from −8 down
[5] = CREB reporter modulators under forskolin, primary screen, cell-based, PC12, CRE-LacZ reporter, forskolin-stimulated (AID 1146); details: luminescence, 4.5 h, higher = more signal, called active from +8 up or from −8 down;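 also: PC12 cells with 6xCRE LacZ reporter stimulated by forskolin 10 µM; beta-galactosidase reporter signal reflecting CREB driven transcription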
[6] = biological target: Streptavidin (Streptomyces avidinii) (UniProt P22629); assay: streptavidin binders on small-molecule microarray, primary screen, artefact control for SMM compound annotation, biophysical, 635/667 nm fluorescence (AID 1147); details: streptavidin binding, higher = more signal;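 also: signal reflects streptavidin binding to arrayed compounds as a control protein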
[7] = small-molecule binders of probe aInhba, primary screen, biochemical, small-molecule microarray, 635/667 nm fluorescence (AID 1148); details: higher = more signal;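 also: score merges 667nm spot fluorescence with signal-to-noise for antibody binding to printed compounds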
Torsin-1A (Homo sapiens) [8] = biological target: Torsin-1A (Homo sapiens) (UniProt O14656); assay: torsin A binders from cell lysate, primary screen, small-molecule microarray, wild-type, 635/667 nm (AID 1149); details: COS7 hTOR1A-WT lysate, 635 nm fluorescence, higher = more signal
Torsin-1A (Homo sapiens) [9] = biological target: Torsin-1A (Homo sapiens) (UniProt O14656); assay: small-molecule binders of mutant TOR1A in lysate, primary screen, cell lysate, small-molecule microarray, COS7 lysate, 635/667 nm fluorescence (AID 1150); details: COS7 hTOR1A mutant lysate, 635 nm fluorescence, higher = more signal;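 also: score pools 667 nm emission and signal to noise measuring lysate protein binding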
[10] = system: Sonic hedgehog protein (Shh); assay: small-molecule binders of Shh protein, primary screen, biochemical, small-molecule microarray, 635/667 nm fluorescence (AID 1151); details: small-molecule microarray binding, 635 nm fluorescence; higher = more signal;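 also: Shh protein binding to compounds spotted on small-molecule microarray slides; score combines spot fluorescence intensity with signal-to-noise across triplicate slides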

Chain of Streptavidin (Streptomyces avidinii) (P22629 whole entry, looked up): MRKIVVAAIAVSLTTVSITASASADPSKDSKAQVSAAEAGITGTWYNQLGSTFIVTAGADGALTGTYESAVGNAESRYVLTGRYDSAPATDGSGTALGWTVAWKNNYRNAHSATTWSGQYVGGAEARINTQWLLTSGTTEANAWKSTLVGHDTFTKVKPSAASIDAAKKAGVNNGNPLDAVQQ
Chain of Torsin-1A (Homo sapiens) (O14656 whole entry, looked up): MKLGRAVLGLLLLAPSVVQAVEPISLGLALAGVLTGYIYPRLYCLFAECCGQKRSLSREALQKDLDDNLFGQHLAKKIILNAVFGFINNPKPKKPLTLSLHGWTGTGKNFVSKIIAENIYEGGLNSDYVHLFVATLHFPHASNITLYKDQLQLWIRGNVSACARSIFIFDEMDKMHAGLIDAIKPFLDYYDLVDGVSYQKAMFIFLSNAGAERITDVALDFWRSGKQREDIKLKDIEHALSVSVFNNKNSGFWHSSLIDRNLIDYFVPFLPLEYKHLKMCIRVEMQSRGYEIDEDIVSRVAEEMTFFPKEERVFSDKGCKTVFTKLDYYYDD

## [N-]=[N+]=Nc1ccccc1C[C@]1(C(=O)NCCN2CCOCC2)N=C(c2ccc(OCCCO)cc2)O[C@H]1c1ccccc1
[1]
  composite z-score: 0.577
[2]
  z-score: -2.47 (inactive)
[3]
  z-score: 0.355 (inactive)
[4]
  z-score: 0.4 (inactive)
[5]
  z-score: -0.604 (inactive)
[6]
  composite z-score: -0.186
[7]
  composite z-score: 0.101
Torsin-1A (Homo sapiens) [8]
  composite z-score: 0.729
Torsin-1A (Homo sapiens) [9]
  composite z-score: 0.749
[10]
  composite z-score: 0.109

## CC(C)(C)N1CC=CC23O[C@@H]4/C=C\CCCOC(=O)C4[C@H]2C(=O)N(CCO)[C@@H]3C1=O (stereo not given in full)
[1]
  composite z-score: 0.501
[2]
  z-score: 0.0369 (inactive)
[3]
  z-score: -0.647 (inactive)
[4]
  z-score: -0.492 (inactive)
[5]
  z-score: -0.533 (inactive)
[6]
  composite z-score: -0.801
[7]
  composite z-score: -0.416
Torsin-1A (Homo sapiens) [8]
  composite z-score: -0.769
Torsin-1A (Homo sapiens) [9]
  composite z-score: -0.875
[10]
  composite z-score: -0.131

## CCCCC(CC)C(O)C1C=CC2C(=O)N(c3ccccc3)C(=O)C2N1Nc1ccccc1 (stereo not given)
[1]
  composite z-score: 0.0653
[2]
  z-score: -2.93 (inactive)
[3]
  z-score: -0.569 (inactive)
[4]
  z-score: 0.253 (inactive)
[5]
  z-score: 0.011 (inactive)
[6]
  composite z-score: 0.948
[7]
  composite z-score: 0.103
Torsin-1A (Homo sapiens) [8]
  composite z-score: -0.311
Torsin-1A (Homo sapiens) [9]
  composite z-score: 0.178
[10]
  composite z-score: -0.751

## CCOC(=O)C[C@H]1[C@H](OC(=O)c2ccc(-c3ccccc3)cc2)[C@@H](NC(=O)Cc2ccc(OC)cc2)c2cc(OCCCO)ccc2N1C(=O)c1ccc2ccccc2n1
[1]
  composite z-score: 0.163
[2]
  z-score: 0.429 (inactive)
[3]
  z-score: 0.26 (inactive)
[4]
  z-score: -0.0529 (inactive)
[5]
  z-score: -0.489 (inactive)
[6]
  composite z-score: 0.8
[7]
  composite z-score: -0.0468
Torsin-1A (Homo sapiens) [8]
  composite z-score: 0.33
Torsin-1A (Homo sapiens) [9]
  composite z-score: -0.0342
[10]
  composite z-score: -0.525

## Cc1ccc(S[C@]2(C(=O)NCCN3CCOCC3)CC(=O)N(Cc3cc(C(F)(F)F)cc(C(F)(F)F)c3)[C@@H]2c2ccc(CO)cc2I)cc1
[1]
  composite z-score: -0.314
[2]
  z-score: -2.42 (inactive)
[3]
  z-score: -0.956 (inactive)
[4]
  z-score: 0.389 (inactive)
[5]
  z-score: -0.0376 (inactive)
[6]
  composite z-score: -0.71
[7]
  composite z-score: -0.183
Torsin-1A (Homo sapiens) [8]
  composite z-score: -2
Torsin-1A (Homo sapiens) [9]
  composite z-score: 0.561
[10]
  composite z-score: -0.4

## COCC(=C=CC[C@@H](O)c1ccc(CO)o1)CCO
[1]
  composite z-score: 0.0507
[2]
  z-score: -3.6 (inactive)
[3]
  z-score: -1.23 (inactive)
[4]
  z-score: 0.014 (inactive)
[5]
  z-score: -0.845 (inactive)
[6]
  composite z-score: -0.618
[7]
  composite z-score: -0.024
Torsin-1A (Homo sapiens) [8]
  composite z-score: -0.117
Torsin-1A (Homo sapiens) [9]
  composite z-score: -0.114
[10]
  composite z-score: 2.2

## CC(C)C(=C=CC[C@@H](O)c1ccccc1OCCO)C[C@@H](O)c1ccccn1
[1]
  composite z-score: -0.0212
[2]
  z-score: -1.3 (inactive)
[3]
  z-score: 0.497 (inactive)
[4]
  z-score: 1.19 (inactive)
[5]
  z-score: -0.3 (inactive)
[6]
  composite z-score: -0.0132
[7]
  composite z-score: 0.0275
Torsin-1A (Homo sapiens) [8]
  composite z-score: 0.276
Torsin-1A (Homo sapiens) [9]
  composite z-score: -0.303
[10]
  composite z-score: 1.14

## COCCOC(=O)N1C(=O)[C@@]2(c3cc(C#CCNC(N)=O)ccc31)[C@H](c1ccccc1OCCO)N1[C@H](c3ccccc3)[C@H](c3ccccc3)OC(=O)[C@H]1[C@@H]2C(N)=O
[1]
  composite z-score: 0.116
[2]
  z-score: -0.895 (inactive)
[3]
  z-score: 0.287 (inactive)
[4]
  z-score: 0.802 (inactive)
[5]
  z-score: 5.24 (inactive)
[6]
  composite z-score: 0.234
[7]
  composite z-score: 0.0422
Torsin-1A (Homo sapiens) [8]
  composite z-score: 0.198
Torsin-1A (Homo sapiens) [9]
  composite z-score: 0.41
[10]
  composite z-score: 1.8

## CC(=O)NCCCC[C@@H]1NC(=O)[C@H]2C[C@@H](C(=O)NCCCCCC[N+](C)(C)C)[C@@H](c3cccc(OCCO)c3)N2C1=O
[1]
  composite z-score: 0.408
[2]
  z-score: -2.49 (inactive)
[3]
  z-score: -1.01 (inactive)
[4]
  z-score: -0.801 (inactive)
[5]
  z-score: -0.812 (inactive)
[6]
  composite z-score: 0.927
[7]
  composite z-score: -0.149
Torsin-1A (Homo sapiens) [8]
  composite z-score: 1.07
Torsin-1A (Homo sapiens) [9]
  composite z-score: 0.59
[10]
  composite z-score: 2.26

## [N-]=[N+]=Nc1ccccc1[C@@H]1OC(c2ccc(OCCCO)cc2)=N[C@]1(CCS(=O)(=O)c1ccccc1)C(=O)N1CCOCC1
[1]
  composite z-score: 1.3
[2]
  z-score: -2.26 (inactive)
[3]
  z-score: -0.199 (inactive)
[4]
  z-score: 1.8 (inactive)
[5]
  z-score: -1.49 (inactive)
[6]
  composite z-score: 1.52
[7]
  composite z-score: 0.165
Torsin-1A (Homo sapiens) [8]
  composite z-score: 0.46
Torsin-1A (Homo sapiens) [9]
  composite z-score: 1.63
[10]
  composite z-score: -0.29

## COC(=O)c1c(CC[C@@H](CO)NC(=O)N[C@@H](Cc2ccccc2)Cn2cc(C3(O)CCCCC3)nn2)oc(C(C)=O)c1C(=O)OC
[1]
  composite z-score: 0.636
[2]
  z-score: -5.52 (inactive)
[3]
  z-score: -1.73 (inactive)
[4]
  z-score: 0.512 (inactive)
[5]
  z-score: -1.36 (inactive)
[6]
  composite z-score: 1.16
[7]
  composite z-score: -0.0178
Torsin-1A (Homo sapiens) [8]
  composite z-score: 0.69
Torsin-1A (Homo sapiens) [9]
  composite z-score: 0.405
[10]
  composite z-score: 1.7

## [N-]=[N+]=NCc1ccccc1[C@H]1OC(c2ccc(OCCCO)cc2)=N[C@@]1(CCS(=O)(=O)c1ccccc1)C(=O)N1CCOCC1
[1]
  composite z-score: 1.03
[2]
  z-score: -0.865 (inactive)
[3]
  z-score: 0.164 (inactive)
[4]
  z-score: 0.526 (inactive)
[5]
  z-score: 0.363 (inactive)
[6]
  composite z-score: 1.62
[7]
  composite z-score: 0.556
Torsin-1A (Homo sapiens) [8]
  composite z-score: 1.7
Torsin-1A (Homo sapiens) [9]
  composite z-score: 1.85
[10]
  composite z-score: -0.164

## O=C1O[C@@H](c2ccccc2)[C@@H](c2ccccc2)N2[C@@H](c3ccc(O)cc3)[C@]3(C(=O)Nc4ccc(C#CC5(O)CCCCCC5)cc43)[C@@H](C(=O)N3CCCCCCC3)[C@H]12
[1]
  composite z-score: 1.74
[2]
  z-score: -2.41 (inactive)
[3]
  z-score: -1.55 (inactive)
[4]
  z-score: 0.362 (inactive)
[5]
  z-score: -0.981 (inactive)
[6]
  composite z-score: 3.13
[7]
  composite z-score: 1.67
Torsin-1A (Homo sapiens) [8]
  composite z-score: 2.71
Torsin-1A (Homo sapiens) [9]
  composite z-score: 2.35
[10]
  composite z-score: 2.27

## CO[C@H]1O[C@H](CO)[C@@H](OC(=O)Nc2ccc3c(c2)OCO3)[C@H](OC(=O)Nc2ccccc2)[C@H]1OC(=O)Nc1ccccc1
[1]
  composite z-score: 0.446
[2]
  z-score: -5.46 (inactive)
[3]
  z-score: -0.785 (inactive)
[4]
  z-score: 1.16 (inactive)
[5]
  z-score: -2.23 (inactive)
[6]
  composite z-score: 0.869
[7]
  composite z-score: 0.0906
Torsin-1A (Homo sapiens) [8]
  composite z-score: 0.487
Torsin-1A (Homo sapiens) [9]
  composite z-score: 1.11
[10]
  composite z-score: 1.43
